We go through 18 compounds from PubChem BioAssay (Tox21).

Unmarked numbers belong to inactive results. A call without a number means that no potency is given here. Active and inactive are the calls of the source. Calls come from the whole dose curve.

Sequence of Acetylcholinesterase (Homo sapiens) (P22303 whole entry, looked up): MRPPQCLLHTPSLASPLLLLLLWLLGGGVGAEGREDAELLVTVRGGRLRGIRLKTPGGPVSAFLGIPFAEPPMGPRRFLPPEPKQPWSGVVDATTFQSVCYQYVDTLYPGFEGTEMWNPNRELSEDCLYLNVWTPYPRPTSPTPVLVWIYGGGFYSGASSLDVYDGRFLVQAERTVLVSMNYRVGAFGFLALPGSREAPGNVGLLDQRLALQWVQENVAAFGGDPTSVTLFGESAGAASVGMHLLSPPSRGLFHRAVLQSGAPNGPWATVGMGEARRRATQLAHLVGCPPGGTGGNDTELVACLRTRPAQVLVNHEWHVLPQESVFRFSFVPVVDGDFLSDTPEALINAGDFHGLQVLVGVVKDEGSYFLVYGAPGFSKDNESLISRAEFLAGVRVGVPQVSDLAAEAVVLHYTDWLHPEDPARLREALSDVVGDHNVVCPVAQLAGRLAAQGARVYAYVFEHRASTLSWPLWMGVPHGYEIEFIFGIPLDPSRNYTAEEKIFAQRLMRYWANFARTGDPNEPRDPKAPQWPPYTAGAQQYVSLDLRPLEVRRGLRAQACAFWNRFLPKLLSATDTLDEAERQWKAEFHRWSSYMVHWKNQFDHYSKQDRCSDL

The target in this assay is Acetylcholinesterase (Homo sapiens) (UniProt P22303). The assay can be described thus: Acetylcholinesterase (AChE) small molecule antagonists: enzyme-based qHTS assay with human liver microsomes (AID 1347399). Note: nearly all actives have a fitted effect of over 60% in size. The following applies: Potency: qHTS inhibition; outcome: qHTS inhibition; series mostly up to 115 µM. Put shortly:
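Recombinant human AChE (50 mU/mL in the enzyme mix) and human liver microsomes (0.25 mg/mL final) were preincubated with compound and NADPH (0.25 mg/mL final) for 30 min at 37 C. Acetylthiocholine/DTNB was then added; thiocholine was read colorimetrically after 10 min at room temperature.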
In general terms: qHTS replaces the single test concentration by a dilution series.
Consider `C=CC(C)(O)CCCC(C)CCCC(C)CCCC(C)C` (stereo not drawn), for which the Potency result was “inactive”. Consider `CCCCC/C=C\CCC=O`, for which the Potency entry was “inactive”.

As for `CCc1ccc(C)nc1`, the Potency entry was “inactive”. On to `N#CCCOCCOCCC#N`, for which the Potency result was “inactive”. In the case of `CCCCCCCCCCCCCCCC(=O)OC/C=C(C)/C=C/C=C(C)/C=C/C1=C(C)CCCC1(C)C`, the Potency entry is “inactive”.

Regarding `CCCCCCCCC(=O)OCC(C)OC(=O)CCCCCCCC` (stereo not drawn), the Potency result was “inactive”. Same read-out and setting: under `O=C1CCCCCCCCCCCCCCCO1` stands “inactive”; under `COc1ccc(-c2coc3cc(O)ccc3c2=O)cc1`, “inactive”. `Oc1cccc(Nc2ccccc2)c1`: the Potency entry was “inactive”.

For `C=C(C)CCO`, the Potency result was “inactive”. In the case of `O=C(O)c1cccc(C(F)(F)F)c1`, the Potency result was “inactive”. Consider `CC(S)C(C)S` (stereo not drawn), for which the Potency result is “inactive”.

On to `CC(C)(C)c1ccccc1`, for which the Potency result was “inactive”. `CCCCCCCCCCc1ccccc1`: the Potency result is “inactive”. As to `CC(C)(C)C(=O)OCOC(=O)C1N2C(=O)CC2S(=O)(=O)C1(C)C` (stereo not drawn), the Potency result was “inactive”. As to `Cc1ccc(O)cn1`, the Potency entry was “inactive”. Take `COc1cc(C(C)C)ccc1C`: the activity change, negative = inhibition was -4.86% [at 23.6 µM].

`OCC(F)(F)F`: the Potency result was “inactive”.
